# Data: ChEMBL document CHEMBL4513216, “Probing the Open Global Health Chemical Diversity Library for Multistage-Active Starting Points for Next-Generation Antimalarials” (ACS Infect Dis, 2020)
# The campaign covered roughly 69,000 compounds. About 8,600 (12%) showed an effect of 50% or more. The list comes from a sample in which strong results are over-represented; it also holds similar structures and randomly drawn compounds.
# System: Plasmodium berghei
# Experiment: Screen against P. berghei liver stage (PbLuc), transformed with Luciferase, at 10uM
# Format: functional, HepG2
# Conditions: tested at 10 uM
row,Compound,INHIBITION
1,Cc1cccc(C2CCCN2Cc2nc(N)nc(N(C)C)n2)c1C (stereo not drawn),35.2%
2,CC(C)CCNC(=O)Cc1cnc(-n2cccc2)s1,37.4%
3,Cc1oc(-c2ccco2)nc1CNC1CCCN(c2cccnn2)C1 (stereo not drawn),-21.55%
4,O=C1CCC(=O)c2oc3ccccc3c2N1,-23%
5,NC(=O)c1nc2c(s1)CCN(Cc1ccccc1)CC2,12.1%
6,Cc1nn(CCO)c(C)c1CNCc1cccnc1N(C)C,19.2%
7,CCNc1cc2c(nn1)CCN(C(=O)c1ccc(CNC(C)=O)o1)C2,-21.7%
8,O=C(c1cccc(C(F)(F)F)c1)N1CC(=O)N(C2CCC2)CC(O)C1 (stereo not drawn),21.5%
9,COc1ccc(C(=O)C2CCCN(c3cc(C#N)ccn3)C2)cc1OC (stereo not drawn),42.1%
10,CCS(=O)(=O)N1CCC2(CC1)CC[C@@]1(C(=O)N(C)C)CN(C)C[C@@H]21,-10.5%
11,CC(=O)N(C)CCCc1cc(-c2ccccc2)no1,24.75%
12,O=C1N(C2CCOCC2)CCCC12CCN(c1ncccc1Cl)C2 (stereo not drawn),12%
13,CCn1cc(-n2cc3nc(N4CCOCC4)[nH]cc-3c2=O)cn1,-37.9%
14,c1cnnc(N2CCCC(NCc3ccncc3)C2)c1 (stereo not drawn),30.8%
15,CCN(Cc1ccncc1)c1cc(C2CCN2C(C)=O)nc(C)n1 (stereo not drawn),19.775%
16,CC[C@H](C)[C@@H](CO)NC(C)Cc1ccc(F)cc1 (stereo partly drawn),8.24%
17,COCCn1ccc2c(C(=O)NC3CN4CCC3CC4)cccc21 (stereo not drawn),63.8%
18,CN1CCc2c(C#N)c(NCCc3ccccc3)n3cnnc3c2C1,60.7%
19,COc1ccc(OCCCNCCn2cccn2)cc1,64.7%
20,c1ccc(CN2CCOC3(CCN(c4ncccn4)CC3)C2)nc1,14.2%
21,O=C(NC1CCCCC1)N1CCC(n2cc(-c3ccccn3)nn2)CC1,83.5%
22,O=C(NCc1cncc2c1CCN(C1CCOC1)C2)c1ccco1 (stereo not drawn),0.71%
23,CCOc1cccc2c1OCC(=O)N(c1ccc3c(c1)OCO3)C2,14.9%
24,CC(C)n1cnnc1C1CCCN(S(=O)(=O)CCCF)C1 (stereo not drawn),39.7%
25,COCCC1(C(=O)O)CCCN(Cc2cc3c(cc2C)OCO3)C1 (stereo not drawn),57.2%
26,CC(C)(C)c1oc(C(N)=O)cc1CN1CCCCC1CN1CCOCC1 (stereo not drawn),48.5%
27,CC(C)(O)CCc1ccc(C(=O)N2CCN(CCS(C)(=O)=O)CC2)cc1,16.8%

row,Compound,INHIBITION
1,CCNC(=O)NC(=O)CNC(C)(C)c1ccc2c(c1)OCO2,-12.2%
2,Cc1noc(C)c1S(=O)(=O)N1CCC(n2cccn2)CC1,-25.4%
3,CC(c1ccccc1Cl)N(C(=O)CSCC(N)=O)C1CC1 (stereo not drawn),30.4%
4,Cc1nc(O)cc(C2(C)CCCNC2)n1 (stereo not drawn),1.4%
5,Cn1c(C(=O)NC2CCCC2)nc2c1CCN(Cc1ccccc1)C2,-18.5%
6,CCN1CCC2(C1)CN(S(=O)(=O)c1cn(C)cn1)C2,65.7%
7,CSC(C)C(=O)N(C)CCCc1cc(-c2ccccc2)no1 (stereo not drawn),57.75%
8,CSCc1cccc(S(=O)(=O)N2CCCCC2)c1,37.5%
9,CCC(CC)C(O)CNC(=O)Nc1cccc(-c2nccn2C)c1 (stereo not drawn),50.8%
10,Cc1ncsc1C(=O)NCCNC(=O)Cc1cccc(F)c1,-89.6%
11,O=C(c1cnc(-c2ncccn2)s1)N1CCCC(n2cccn2)C1 (stereo not drawn),21%
12,COCC(=O)Nc1ccc(Oc2ccsc2C(=O)O)cc1,49.1%
13,Cc1noc(C2CCN(C(=O)c3ccc(NC4CC4)nc3)CC2)n1,59.7%
14,COCc1cncc2c1CCN(C(=O)c1cscn1)C2,21.3%
15,O=C1CCc2cc(NC(=O)C3CCCN3c3nccs3)ccc2N1 (stereo not drawn),24.3165%
16,c1ccc(N2CCOC(Cc3cccnc3)C2)cc1 (stereo not drawn),-33.4%
17,Nc1nnc(SCC(=O)NCC(O)c2ccccc2)s1 (stereo not drawn),-17.2%
18,Cn1cnc(S(=O)(=O)N2CC3(CCN(c4ccccc4)C3)C2)c1,53%
19,O=C(NCc1cc(=O)n2c(n1)CN(CC1CCOC1)CCC2)C1CC1 (stereo not drawn),26.8%
20,O=C(NCc1csc(Br)c1)Nc1cn[nH]c1,17.5%
21,C[C@H]1CN(C(=O)N(C)C)C[C@@]12CCN(c1ccsc1)C2=O,36.9%
22,CC(C)(C)c1n[nH]c(C2CN(C(=O)CCc3ccco3)CCO2)n1 (stereo not drawn),18.15%
23,O=C1COC2(CCN(C(=O)c3ccoc3)CC2)CN1Cc1ccccn1,-33.9%
24,CC(NC(=O)N(C)CCCOc1ccc(F)cc1)c1nncn1C (stereo not drawn),-20%
25,Fc1ccc([C@@H]2COC[C@H]2NCc2cccc(F)c2)cc1,20.2%
26,Cc1ccc(OCCCNC(=O)NC(C)c2nncn2C)cc1 (stereo not drawn),38.7%
